Test results as given in PubChem BioAssay.

These compounds were tested against Calmodulin-1 (Homo sapiens) (UniProt P0DP23) (assay: CALM1 binders on microarrays, EGTA buffer, profiling panel, biochemical, small-molecule microarray, Cy5-labelled CALM1 (AID 1111;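 also: labelled calmodulin applied in Tris saline Tween buffer holding calcium plus EGTA and DTT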)). Conditions: Cy5-CALM1 binding fluorescence, higher = more signal.

SMILES	composite z-score
CCOC(=O)C[C@H]1[C@H](OC(=O)c2ccccc2-c2ccccc2)[C@@H](NC(=O)c2ccc(-c3ccccc3)cc2)c2cc(OCCCO)ccc2N1C(=O)c1ccc2ccccc2n1	0.105
C=CCC(OC(C)=O)[C@@H]1[C@@H](N(Cc2ccc(-c3ccccc3)cc2)C(=O)Cc2ccc(F)cc2)c2cc(OCCCO)ccc2N1C(=O)Cc1ccc(OC)cc1 (stereo partly specified)	0.498
O=C(NCC(F)(F)F)[C@@H]1c2ccccc2C(=O)N(Cc2ccc(OC(F)(F)F)cc2)[C@H]1c1ccc(CO)cc1	-0.112
COC(=O)CCCCCCC(=O)Nc1ccc(NC(=O)CCCC[P+](c2ccccc2)(c2ccccc2)c2ccccc2)cc1	-0.0302
CCCCCCc1nc(C2CC2)cc2c1[Si](C(C)C)(C(C)C)OC2	0.208
O=C1O[C@H](c2ccccc2)[C@H](c2ccccc2)N2[C@H]1[C@@H](C(=O)Nc1nc3ccccc3s1)[C@]1(C(=O)Nc3ccccc31)[C@H]2c1ccc(OCCO)cc1	0.504
C=C(/C(=C/C[C@H](OC(=O)c1ccncc1)c1ccc(CO)o1)c1cc(C(=O)OC)ccc1OC)C(C)C	-0.0383
CN(C)C(=O)[C@@]1(CCS(=O)(=O)c2ccccc2)N=C(c2ccc(OCCCO)cc2)O[C@H]1c1ccccc1	1.47
O=C1OCCC/C=C\[C@H]2OC34C=CCN(CCN5CCOCC5)C(=O)[C@H]3N(CCCCCCO)C(=O)[C@@H]4C12 (stereo partly specified)	-0.523
O=C1C2C=CC(C(O)c3ccc(Br)cc3)N(Nc3ccccc3F)C2C(=O)N1c1ccccc1 (stereo unspecified)	0.0034
CCCCC(=C=CC[C@@H](O)c1ccccc1OCCO)C[C@@H](O)COCc1ccccc1	-0.275
